Where “and” joins values, the source holds several entries; their conditions need not be identical. Identical values can stand only once. Counter-ions that a name gives are not always drawn. ± gives the standard deviation of the averaged measurements.

The assay relates to Molm13. Put plainly: cell viability relative to DMSO control (bortezomib = 0%); higher = less growth inhibition. The settings on record: 10 nM; 72 h. In outline:
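Viability was determined with CellTiter-Glo luminescence. Acute myeloid leukemia cells (1000 per well, 50 µL) were exposed for 72 h to 679 approved and investigational compounds at a single 10 nM dose in 384-well plates. Percentages came from per-plate linear regression, setting DMSO-treated wells to 100% and positive-control-treated wells to 0%.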
Consider `CN(C)CCOc1ccc(-c2nc(-c3ccncc3)c(-c3ccc4c(c3)CC/C4=N\O)[nH]2)cc1`, for which the cell viability turned out to be 103 ± 23%.

With `O=C(c1ccc(F)c(F)c1Nc1ccc(I)cc1F)N1CC(O)([C@@H]2CCCCN2)C1` [Cobimetinib], the cell viability was found to be 87.1 ± 14%.

For `O=c1[nH]c(C2CCCN2)nc2c1oc1ccc(Cl)cc12` (stereo not given), the cell viability is 96.9 ± 13%.

On to `CCc1cnn2c(NCc3ccc[n+]([O-])c3)cc(N3CCCC[C@H]3CCO)nc12`, for which the cell viability is 93.2 ± 28%.

As for `CN1C(=O)C(Cc2c[nH]c3ccccc23)NC1=S` (stereo not given) [Necrostatin-1], the cell viability came to 106 ± 9.9%.

Consider `CN1CCN(c2ccc(C(=O)Nc3cc(-c4cccc(NS(=O)(=O)c5ccccc5)c4)[nH]n3)cc2)CC1`, for which the cell viability turned out to be 61.4 ± 18%.

With `CNc1nc(Nc2cn(C(C)(C)C#N)nc2C)ncc1C(F)(F)F`, the cell viability is 109 ± 2.8%.

Consider `COc1cc(OC2CCN(C)CC2)ccc1Nc1ncc2c(n1)n(C1CCCC1)c(=O)n2C`, for which the cell viability amounted to 107 ± 7.8%.

Regarding `COc1cc2ncnc(Oc3ccc(CC(=O)Nc4cnn(C(C)C)c4)cc3)c2cc1OC`, the cell viability came to 24.8 ± 4.2%.

On to `Cc1ccc(-c2csc3ncnc(SCCC(=O)O)c23)cc1`, for which the cell viability came to 108 ± 3.3%.

On to `Nc1nc2cc(-c3ccc4ncc(C(=O)N5CCOCC5)n4c3)ccc2o1`, for which the cell viability came to 98.5 ± 2.2%.

With `CCCCCCCCCCCCCCCCCCOP(=O)([O-])OC1CC[N+](C)(C)CC1` [Perifosine (KRX-0401)], the cell viability amounted to 93.8 ± 14%.

`FC(F)c1nc2ccccc2n1-c1nc(N2CCOCC2)nc(N2CCOCC2)n1`: the cell viability worked out at 117 ± 11%.

As for `CCCCCCCCCCCCCCCCn1cc[n+](Cc2ccccc2)c1C`, the cell viability was 124 ± 5.5%.

For the compound `O=C1Nc2cc(Br)ccc2/C1=C1/Nc2ccccc2/C1=N\O`, the cell viability is 109 ± 2.3%.

With `O=c1cc(N2CCOCC2)oc2c(-c3cccc4c3sc3ccccc34)cccc12`, the cell viability worked out at 108 ± 5.3%.

In the case of `C=CC(=O)Nc1cccc(Nc2nc(Nc3ccc(OCCOC)cc3)ncc2F)c1`, the cell viability was found to be 103 ± 10%.

Regarding `c1cc(-c2cnn3cc(-c4ccc(N5CCNCC5)cc4)cnc23)c2cccnc2c1`, the cell viability came out at 107 ± 1.7%.

As to `NC(=O)c1ccc(N(C(N)=O)c2c(F)cccc2F)nc1-c1ccc(F)cc1F`, the cell viability is 93.7 ± 5.1%.

For the compound `Cc1ccc(NC(=O)c2ccc(CN3CCN(C)CC3)cc2)cc1Nc1nc(-c2cccnc2)cs1` [Masitinib (AB1010)], the cell viability stood at 98.2 ± 12%.

Turning to `NC(=O)c1ccccc1Nc1ccnc(Nc2cccc(O)c2)n1`, the cell viability was 106 ± 34%.

As for `C=CC(=O)Nc1cc2c(Nc3ccc(F)c(Cl)c3)ncnc2cc1OCCCN1CCOCC1` [Canertinib (hydrochloride)], the cell viability worked out at 93.9 ± 14%.

Take `CC(C)CCN1c2nc(Nc3cc(F)c(O)c(F)c3)ncc2N(C)C(=O)C1C` (stereo not given): the cell viability was determined as 100 ± 14%.

On to `CC(C)c1ccc2c(c1)CC[C@H]1[C@](C)(CN)CCC[C@]21C` [Leelamine], for which the cell viability worked out at 96.7 ± 8.5%.

`CC(=O)CC(c1ccccc1)c1c(O)c2ccccc2oc1=O` (stereo not given) [Warfarin sodium]: the cell viability worked out at 105 ± 6.5%.

For `Fc1ccc2[nH]ccc2c1-c1nc(N2CCOCC2)c2sc(CN3CCN(CC4CC4)CC3)cc2n1`, the cell viability was found to be 111 ± 13%.

For `C#Cc1cccc(Nc2ncnc3cc(OC)c(OCCCCCCC(=O)NO)cc23)c1`, the cell viability came out at 105 ± 10%.

As for `CNC(=O)c1ccccc1Sc1ccc2c(/C=C/c3ccccn3)n[nH]c2c1` [Axitinib], the cell viability was found to be 120 ± 7%.

For `Cn1cc(-c2cnn3c(N)c(Br)c([C@@H]4CCCNC4)nc23)cn1`, the cell viability was found to be 92.5 ± 4.6%.

In the case of `Cn1c(=O)n(-c2ccc(C(C)(C)C#N)cc2)c2c3cc(-c4cnc5ccccc5c4)ccc3ncc21`, the cell viability came out at 107 ± 2.7%.

`OCCn1cc(-c2cnc3nnn(Cc4ccc5ncccc5c4)c3n2)cn1`: the cell viability worked out at 120 ± 24%.

Consider `COc1cc2ncnc(Nc3cccc(Cl)c3)c2cc1OC`, for which the cell viability was determined as 98.7 ± 14%.

Take `Cn1cnc(N)c2ncnc1-2` [3-Methyladenine (3-MA)]: the cell viability was 98.3 ± 1.7%.

Regarding `CS(=O)(=O)c1ccc(-c2nc(-c3ccc(F)cc3)c(-c3ccncc3)[nH]2)cc1`, the cell viability was 108 ± 14%.

Turning to `CONC(=O)c1ccccc1Nc1cc(Nc2cc(C)nn2C(C)C)ncc1Cl`, the cell viability is 105 ± 9.6%.

Regarding `COc1cc2ncnc(Nc3cccc(O)c3)c2cc1OC`, the cell viability came out at 109 ± 6.3%.

In the case of `c1ccc(-c2[nH]ncc2-c2ccnc3ccccc23)nc1`, the cell viability was 102% and 105%.

With `C#Cc1cccc(Nc2ncnc3cc(OCCOC)c(OCCOC)cc23)c1` [Erlotinib], the cell viability worked out at 102 ± 6.9%.

On to `Cn1cnc2c(NCc3ccccc3)nc(NCCO)nc21` [Olomoucine], for which the cell viability was found to be 106 ± 16%.

As for `Cc1cc2sc(NC(=O)Cc3ccccc3)nc2cc1Cl`, the cell viability came out at 116 ± 19%.

The values are drawn from the supplement of paper PMC8699584.
